Test [1] concerns the target Retinoic acid receptor RXR-alpha (Homo sapiens) (UniProt P19793). Put plainly: OT_NURR1_NURR1RXRa_0480: Odyssey Thera (OT) 8-hour HEK293T Protein Complementation Assay for Nurr1/retinoid X receptor (RXR) (AID 2283385; active = hit-call score of the fitted dose curve at least 0.9, where 1 is the maximum). The method, boiled down: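 Read-out: fluorescence from protein-fragment complementation between Nurr1 and RXRα in human HEK293T cells, 8 h after dosing. DMSO served as negative control; increased signal counted as activity.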

Test [2] has the same target. Description: OT_NURR1_NURR1RXRa_1440: Odyssey Thera (OT) 24-hour HEK293T Protein Complementation Assay for Nurr1/retinoid X receptor (RXR) (AID 2283386; active = hit-call score of the fitted dose curve at least 0.9, where 1 is the maximum). The method in brief: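 Fluorescence PCA read-out; HEK293T; 24 h post-dose; bait/prey fused to reporter fragments; gain-of-signal fit vs DMSO negative control.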
Test [3] deals with Peroxisome proliferator-activated receptor gamma (Homo sapiens) (UniProt P37231). Put plainly: OT_PPARg_PPARgSRC1_0480: Odyssey Thera (OT) 8-hour Protein-Complementation Assay for Peroxisome Proliferator-activated Receptor Gamma / SRC-1 Co-activator (AID 2283387; active = hit-call score of the fitted dose curve at least 0.9, where 1 is the maximum). The method in brief: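 Split-YFP (IFP1/IFP2) PPARg/SRC-1 reporter, HEK293T, 37 °C, 5% CO2; 8 h compound; formaldehyde fix + Draq5; high-content imaging, N/C ratio, ≥350 cells/image, positive direction vs DMSO.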

Test [4] has the same target. Put plainly: OT_PPARg_PPARgSRC1_1440: Odyssey Thera (OT) 24-hour Protein-Complementation Assay for Peroxisome Proliferator-activated Receptor Gamma/ SRC-1 Co-activator (AID 2283388; active = hit-call score of the fitted dose curve at least 0.9, where 1 is the maximum). The method, boiled down: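 HEK293T transiently transfected with PPARg/SRC-1 split-Venus YFP fusions 48 h before dosing, then treated 24 h at 37C. Fixed cells imaged; nuclear/cytoplasmic 488 nm fluorescence ratio, gain of signal versus DMSO.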

The nature of test [5]: CEETOX_H295R_11DCORT: CeeTox H295R High-throughput Steroidogenesis Assay for 11-Deoxycortisol (11DCORT) (AID 2283432).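 For AC50: 11-deoxycortisol secreted into the medium measured by LC-MS/MS.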 Conditions: actives raise or lower the signal. The method, boiled down:
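Steroidogenesis in human H295R cells: 48 h chemical exposure after forskolin priming, 11-deoxycortisol measured by LC-MS/MS.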

Test [6] is described as follows: CEETOX_H295R_OHPREG: CeeTox H295R High-throughput Steroidogenesis Assay for OH-Pregnenolone (OHPREG) (AID 2283434). Conditions: actives raise or lower the signal. The method, boiled down:
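Secreted 17alpha-hydroxypregnenolone measured by HPLC-MS/MS after liquid-liquid extraction. Human adrenal H295R cells received 48 h forskolin (10 uM) stimulation before 48 h chemical exposure at 0.1% final DMSO; MTT viability in same wells; bidirectional fit against DMSO.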

Test [7] in a line: CEETOX_H295R_CORTIC: CeeTox H295R High-throughput Steroidogenesis Assay for Corticosterone (CORTIC) (AID 2283437). The conditions noted are these: actives raise or lower the signal. The method, boiled down: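 Medium corticosterone was quantified by tandem mass spectrometry following 48 hours of chemical exposure (0.1% DMSO) in human H295R cells previously stimulated 48 hours with 10 uM forskolin. Viability checked by MTT; chemicals diluted and retested when viability fell below 70%.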

Test [8] is described as follows: CEETOX_H295R_CORTISOL: CeeTox H295R High-throughput Steroidogenesis Assay for Cortisol (AID 2283438).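 Note: cortisol secreted into medium quantified by LC-MS/MS.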 Conditions: actives raise or lower the signal. The method in brief:
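Read-out: cortisol in culture medium by reverse-phase C18 HPLC with ESI-positive tandem MS, after MTBE liquid-liquid extraction. Cells: human adrenal H295R, forskolin-primed (10 uM, 48 h) before 48 h chemical exposure in 0.1% DMSO.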

A short description of test [9]: CEETOX_H295R_DOC: CeeTox H295R High-throughput Steroidogenesis Assay for DOC (AID 2283439). The conditions noted are these: actives raise or lower the signal. The method, boiled down:
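Human adrenocortical H295R cells, passages up to 10, received 10 uM forskolin for 48 h before chemical addition. After another 48 h exposure in 0.1% DMSO, secreted DOC was measured by LC-MS/MS, with gain or loss fitted against DMSO controls.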

Test [10] can be described thus: CEETOX_H295R_PROG: CeeTox H295R High-throughput Steroidogenesis Assay for Progesterone (PROG) (AID 2283442). The conditions noted are these: actives raise or lower the signal. The method in brief:
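H295R adrenal cells prestimulated 48 h with 10 uM forskolin, then exposed 48 h to test chemical in 0.1% DMSO. Progesterone in medium quantified by HPLC-MS/MS after MTBE extraction; viability checked by MTT in same wells.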

Read-out in test [11]: Tumor necrosis factor receptor superfamily member 6 (Homo sapiens) (UniProt P25445)
Description: LTEA_HepaRG_FAS: Life Technologies and Expression Analysis (LTEA) Assay for Fas cell surface death receptor (FAS) using HepaRG (AID 2283447). The conditions noted are these: mRNA level, 48 h; actives raise or lower the signal. The method, boiled down:
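FAS transcript level was measured by TaqMan qRT-PCR against three housekeeping genes after 48 h chemical exposure. Cells were HepaRG, 0.5% DMSO vehicle, with a top concentration of 100 uM and half-log dilutions over eight points, in duplicate.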

Read-out in test [12]: Fatty acid synthase (Homo sapiens) (UniProt P49327)
Description: LTEA_HepaRG_FASN: Life Technologies and Expression Analysis (LTEA) Assay for Fatty Acid Synthase (FASN) using HepaRG (AID 2283448).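 For AC50: differentiated human HepaRG liver cells in serum-free induction medium.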 The conditions noted are these: mRNA level, 48 h; actives raise or lower the signal. The method in brief: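 HepaRG, 48 h exposure, 8-pt half-log series top 100 uM, 0.5% DMSO vehicle, duplicates. Readout: FASN transcript by Fluidigm qRT-PCR; housekeeping-normalized; bidirectional curve fit vs DMSO baseline.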

Read-out in test [13]: Cyclin D2 (CCND2), CCND2 (gene 894)
Description: LTEA_HepaRG_CCND2: Life Technologies and Expression Analysis (LTEA) Assay for Cyclin D2 (CCND2) using HepaRG (AID 2283449). Conditions: mRNA level, 48 h; actives raise or lower the signal. The method, boiled down:
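CCND2 transcript levels, quantified by qRT-PCR and normalised to three housekeeping genes, were fitted bidirectionally against 0.5% DMSO. HepaRG cultures were dosed 48 h in duplicate with an 8-point half-log series up to 100 uM.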

Read-out in test [14]: Cyclin Dependent Kinase Inhibitor 1A (CDKN1A), CDKN1A (gene 1026)
Put plainly: LTEA_HepaRG_CDKN1A: Life Technologies and Expression Analysis (LTEA) Assay for Cyclin Dependent Kinase Inhibitor 1A (CDKN1A) using HepaRG (AID 2283450). The conditions noted are these: mRNA level, 48 h; actives raise or lower the signal. The method, boiled down: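 Differentiated HepaRG cells in serum-free induction medium, exposed 48 h in duplicate to eight half-log concentrations up to 100 uM in 0.5% DMSO. mRNA measured by TaqMan qRT-PCR, normalized to ACTB, GAPDH, POLR2A; bidirectional fit versus DMSO.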

Read-out in test [15]: Cyclin D1 (CCND1), CCND1 (gene 595)
Description: LTEA_HepaRG_CCND1: Life Technologies and Expression Analysis (LTEA) Assay for Cyclin D1 (CCND1) using HepaRG (AID 2283451). Conditions: mRNA level, 48 h; actives raise or lower the signal. The method in brief:
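Differentiated HepaRG cells exposed 48 h in serum-free induction medium to eight half-log concentrations from 100 uM top, 0.5% DMSO, duplicates. CCND1 mRNA measured by Fluidigm TaqMan qRT-PCR, normalised to ACTB, GAPDH, POLR2A; bidirectional fit.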

Read-out in test [16]: flavin-containing dimethylaniline monooxygenases 3 (FMO3), FMO3 (gene 2328)
Put plainly: LTEA_HepaRG_FMO3: Life Technologies and Expression Analysis (LTEA) Assay for flavin-containing dimethylaniline monooxygenases 3 (FMO3) using HepaRG (AID 2283453).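 For AC50: differentiated human HepaRG liver cells in serum-free induction medium; FMO3 transcript by TaqMan qRT-PCR normalized to ACTB GAPDH and POLR2A.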 The conditions noted are these: mRNA level, 48 h; actives raise or lower the signal. The method in brief:
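Eight-point concentration-response in serum-free HepaRG cultures (top 100 uM, 0.5% DMSO, 48 h). Read-out: FMO3 mRNA level normalized to three endogenous control genes, fitted bidirectionally versus vehicle.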

Read-out in test [17]: catalase (CAT), CAT (gene 847)
Description: LTEA_HepaRG_CAT: Life Technologies and Expression Analysis (LTEA) Assay for catalase (CAT) using HepaRG (AID 2283452). Conditions: mRNA level, 48 h; actives raise or lower the signal. The method in brief:
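Expression of CAT was quantified by TaqMan qRT-PCR with ACTB/GAPDH/POLR2A normalization after 48 h chemical exposure of HepaRG. Eight-point half-log series, top 100 uM, in 0.5% DMSO; gain or loss fitted against vehicle.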

Results filed as inconclusive are left out. Some compounds were tested as several samples or in several runs, with calls that do not always agree. Activity calls are given as the source filed them. Rule for the calls, unless noted: active = hit-call score of the fitted dose curve at least 0.9, where 1 is the maximum; inactive = score below 0.9.

Sequence of Fatty acid synthase (Homo sapiens) (P49327 whole entry, looked up): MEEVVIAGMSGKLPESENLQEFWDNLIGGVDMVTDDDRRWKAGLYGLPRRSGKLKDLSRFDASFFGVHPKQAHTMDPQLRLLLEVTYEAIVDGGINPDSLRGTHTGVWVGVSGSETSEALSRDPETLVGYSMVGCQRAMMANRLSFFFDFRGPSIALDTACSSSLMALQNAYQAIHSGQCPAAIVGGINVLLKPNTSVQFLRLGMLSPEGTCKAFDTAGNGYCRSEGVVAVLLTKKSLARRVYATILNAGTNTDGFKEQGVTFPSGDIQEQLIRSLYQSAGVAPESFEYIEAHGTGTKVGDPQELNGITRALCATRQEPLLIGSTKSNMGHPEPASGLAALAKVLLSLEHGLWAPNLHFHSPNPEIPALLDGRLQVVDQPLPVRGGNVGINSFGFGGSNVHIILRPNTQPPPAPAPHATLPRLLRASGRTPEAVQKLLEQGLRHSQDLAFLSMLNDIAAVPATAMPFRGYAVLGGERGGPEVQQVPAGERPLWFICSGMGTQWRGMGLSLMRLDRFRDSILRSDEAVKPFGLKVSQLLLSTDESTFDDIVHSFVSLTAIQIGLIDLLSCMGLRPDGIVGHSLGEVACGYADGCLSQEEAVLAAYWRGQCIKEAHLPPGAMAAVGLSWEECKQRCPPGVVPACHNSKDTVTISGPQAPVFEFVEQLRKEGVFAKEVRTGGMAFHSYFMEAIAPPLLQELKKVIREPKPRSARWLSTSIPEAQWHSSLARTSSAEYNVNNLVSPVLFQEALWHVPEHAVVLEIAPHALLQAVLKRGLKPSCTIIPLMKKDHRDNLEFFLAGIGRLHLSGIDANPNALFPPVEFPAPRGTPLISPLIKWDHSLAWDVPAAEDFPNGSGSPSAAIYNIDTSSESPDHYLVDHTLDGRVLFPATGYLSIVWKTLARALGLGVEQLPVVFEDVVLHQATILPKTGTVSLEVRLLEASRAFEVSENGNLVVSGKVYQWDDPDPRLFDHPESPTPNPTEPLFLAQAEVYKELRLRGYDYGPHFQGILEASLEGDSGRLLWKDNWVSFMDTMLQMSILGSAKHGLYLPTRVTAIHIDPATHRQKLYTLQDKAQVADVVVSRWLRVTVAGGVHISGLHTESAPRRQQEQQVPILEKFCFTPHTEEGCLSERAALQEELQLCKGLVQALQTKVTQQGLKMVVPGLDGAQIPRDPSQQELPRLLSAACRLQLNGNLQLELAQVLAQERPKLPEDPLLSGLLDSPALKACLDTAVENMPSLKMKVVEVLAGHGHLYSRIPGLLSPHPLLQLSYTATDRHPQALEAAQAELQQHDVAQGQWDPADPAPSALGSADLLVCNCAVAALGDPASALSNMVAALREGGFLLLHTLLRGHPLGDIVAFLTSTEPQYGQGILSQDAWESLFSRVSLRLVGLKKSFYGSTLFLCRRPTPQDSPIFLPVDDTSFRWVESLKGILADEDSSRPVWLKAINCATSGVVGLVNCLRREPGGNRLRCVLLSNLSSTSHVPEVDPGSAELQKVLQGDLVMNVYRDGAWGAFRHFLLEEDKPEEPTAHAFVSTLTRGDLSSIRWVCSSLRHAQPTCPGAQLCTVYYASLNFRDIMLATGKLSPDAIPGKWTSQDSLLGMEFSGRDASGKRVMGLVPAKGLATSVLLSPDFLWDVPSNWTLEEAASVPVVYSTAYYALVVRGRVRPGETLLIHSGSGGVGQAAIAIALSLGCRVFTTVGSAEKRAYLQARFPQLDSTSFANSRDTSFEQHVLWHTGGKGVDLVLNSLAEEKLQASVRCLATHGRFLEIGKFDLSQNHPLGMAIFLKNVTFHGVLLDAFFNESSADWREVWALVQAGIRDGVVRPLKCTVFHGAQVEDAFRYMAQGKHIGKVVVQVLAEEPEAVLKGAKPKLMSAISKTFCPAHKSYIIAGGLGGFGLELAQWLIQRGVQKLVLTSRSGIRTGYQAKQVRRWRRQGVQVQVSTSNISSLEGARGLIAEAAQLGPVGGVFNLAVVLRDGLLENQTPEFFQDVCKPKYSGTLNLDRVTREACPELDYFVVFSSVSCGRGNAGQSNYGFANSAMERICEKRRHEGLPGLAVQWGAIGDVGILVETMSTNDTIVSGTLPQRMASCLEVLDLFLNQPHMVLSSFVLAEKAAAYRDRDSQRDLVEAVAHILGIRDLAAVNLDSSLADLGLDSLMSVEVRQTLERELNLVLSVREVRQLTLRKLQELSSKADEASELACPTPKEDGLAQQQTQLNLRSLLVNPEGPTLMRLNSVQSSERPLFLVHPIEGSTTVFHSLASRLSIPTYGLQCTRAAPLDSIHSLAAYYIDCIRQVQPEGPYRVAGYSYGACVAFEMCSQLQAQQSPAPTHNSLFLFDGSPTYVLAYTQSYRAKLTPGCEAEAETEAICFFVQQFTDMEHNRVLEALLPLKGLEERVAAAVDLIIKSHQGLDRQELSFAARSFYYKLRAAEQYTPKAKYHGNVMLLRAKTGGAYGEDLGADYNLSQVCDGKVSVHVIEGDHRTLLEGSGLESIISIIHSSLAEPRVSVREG
Sequence of Retinoic acid receptor RXR-alpha (Homo sapiens) (P19793 whole entry, looked up, the tested form may be a part): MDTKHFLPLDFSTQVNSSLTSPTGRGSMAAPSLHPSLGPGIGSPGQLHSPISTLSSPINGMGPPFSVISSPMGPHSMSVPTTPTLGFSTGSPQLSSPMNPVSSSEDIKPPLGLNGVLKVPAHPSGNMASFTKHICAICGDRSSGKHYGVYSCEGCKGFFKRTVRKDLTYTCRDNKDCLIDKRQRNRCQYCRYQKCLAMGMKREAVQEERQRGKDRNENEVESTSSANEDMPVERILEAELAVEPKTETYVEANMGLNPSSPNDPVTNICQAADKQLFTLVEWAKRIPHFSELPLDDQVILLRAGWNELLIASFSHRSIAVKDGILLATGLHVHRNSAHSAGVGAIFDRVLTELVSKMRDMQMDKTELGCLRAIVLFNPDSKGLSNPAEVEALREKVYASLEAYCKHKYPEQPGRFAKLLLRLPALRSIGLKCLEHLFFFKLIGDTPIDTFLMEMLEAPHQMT
Sequence of Peroxisome proliferator-activated receptor gamma (Homo sapiens) (P37231 whole entry, looked up): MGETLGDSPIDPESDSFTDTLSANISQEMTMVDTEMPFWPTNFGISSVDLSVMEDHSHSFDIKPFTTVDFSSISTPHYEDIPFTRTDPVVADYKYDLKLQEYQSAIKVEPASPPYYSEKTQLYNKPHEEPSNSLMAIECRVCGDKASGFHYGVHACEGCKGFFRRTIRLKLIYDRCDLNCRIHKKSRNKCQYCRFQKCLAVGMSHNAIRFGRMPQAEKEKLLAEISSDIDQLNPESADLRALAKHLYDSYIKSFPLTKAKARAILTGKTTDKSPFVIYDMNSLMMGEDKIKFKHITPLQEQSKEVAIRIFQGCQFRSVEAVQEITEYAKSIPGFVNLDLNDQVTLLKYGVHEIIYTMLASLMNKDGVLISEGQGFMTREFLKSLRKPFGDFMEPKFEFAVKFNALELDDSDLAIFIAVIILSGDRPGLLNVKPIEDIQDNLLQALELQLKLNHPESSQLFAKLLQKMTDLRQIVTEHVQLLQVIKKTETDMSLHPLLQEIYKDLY

As to `CC(C)(C)C(O)(CCc1ccc(Cl)cc1)Cn1cncn1` (stereo not given), the call in test [1], in [2], in test [3], in test [4], in test [7] and in [11] was inactive. Also, the compound was classed as inactive in test [13] and in [15]. Also, the AC50 (in general, the concentration at which the activity in the assay is half-maximal) in test [5] is 1.85 µM (active); in test [6] it was 0.503 µM (active); in test [8], 5.75 µM (active); in test [9] it was 0.26 µM (active); in test [10], 0.121 µM (active); in test [12], 3.08 µM (active). Moreover, the values for the AC50 in test [14] and in test [16] were 88.7 µM (active) and 76.7 µM (active), respectively.

Regarding `Clc1ccc(C(c2ccc(Cl)cc2)C(Cl)Cl)cc1`, the AC50 is 92.4 µM (active) in [1], 80.9 µM (active) in test [2] and 73.7 µM (active) in test [12]. Also, the compound was called inactive in test [3], in test [4], in test [11], in test [13], in [14] and in test [15]. For the same compound, the call in test [16] was inactive.

With `CCOc1cccc(C2(N3CCN(c4ccccc4)CC3)CCC(C)CC2)c1` (stereo not given), the call in test [1], in [2], in test [3], in [4], in test [5] and in [8] was inactive. The call in test [11], in [12], in test [13], in test [14], in test [15] and in test [16] was inactive. In addition, the half-maximal activity concentration (AC50) in test [6] was 81.7 µM (active); in test [7] it was 23.6 µM (active); in test [9], 29.8 µM (active); in test [10] it was 35.5 µM (active).

Regarding `Oc1ccc2ccc3cccc4ccc1c2c34`, the result in test [1], in [2], in test [10], in [12], in test [13] and in [14] was inactive. For the same compound, the outcome in [15], in test [17] and in test [16] was inactive. The AC50 in test [2] is 9.46 µM (active); in [5] it was 18.8 µM (active); in [6] it was 25 µM (active); in test [7], 25.5 µM (active); in test [8], 35.7 µM (active); in test [9] it was 12.9 µM (active).

For the compound `O=P(OCCCl)(OCCCl)OCCCl`, the result in [1], in [2], in test [3], in test [4], in test [5] and in [6] was inactive. The compound was called inactive in [7], in [8], in test [9], in [10], in test [11] and in test [12]. In addition, the outcome in [13], in test [14], in test [15], in [17] and in test [16] was inactive.

Consider `CCN(CC)CCO`, for which the compound was classed as inactive in test [1], in [2], in test [3], in [4], in [12] and in test [13]. For the same compound, the compound was classed as inactive in test [14], in test [15], in [17] and in [16].

For `C1=Cc2cccc3cccc1c23`, the call in test [1], in test [2], in [3], in [4], in [12] and in [13] was inactive. Besides, the compound was called inactive in [14], in [15], in test [17] and in test [16].

Take `Oc1ccccc1Cl`: the call in [1], in test [2], in [3], in test [4], in test [11] and in [12] was inactive. Moreover, the call in test [13], in test [14], in test [15], in [17] and in test [16] was inactive.

The values are drawn from PubChem BioAssay (EPA / NIEHS).
